Test results reported in the supplement of paper PMC11732987, “Enantioselective OTUD7B fragment discovery through chemoproteomics screening and high-throughput optimisation” (Communications Chemistry, 2025).

What was measured:
Experiment in all cases: log2 ratio of Biotin-Ahx-Ub-VS probe labelling (fragment/DMSO); higher = less target engagement (more negative = stronger competition), active = hit call of the paper (q ≤ 0.05, log2 ratio ≤ -1)
Conditions in all cases: compound concentration: 200 uM; treatment time: 3 h
[1] = target: T1, USP42 (UniProt Q9H9J4)
T1 sequence (whole entry): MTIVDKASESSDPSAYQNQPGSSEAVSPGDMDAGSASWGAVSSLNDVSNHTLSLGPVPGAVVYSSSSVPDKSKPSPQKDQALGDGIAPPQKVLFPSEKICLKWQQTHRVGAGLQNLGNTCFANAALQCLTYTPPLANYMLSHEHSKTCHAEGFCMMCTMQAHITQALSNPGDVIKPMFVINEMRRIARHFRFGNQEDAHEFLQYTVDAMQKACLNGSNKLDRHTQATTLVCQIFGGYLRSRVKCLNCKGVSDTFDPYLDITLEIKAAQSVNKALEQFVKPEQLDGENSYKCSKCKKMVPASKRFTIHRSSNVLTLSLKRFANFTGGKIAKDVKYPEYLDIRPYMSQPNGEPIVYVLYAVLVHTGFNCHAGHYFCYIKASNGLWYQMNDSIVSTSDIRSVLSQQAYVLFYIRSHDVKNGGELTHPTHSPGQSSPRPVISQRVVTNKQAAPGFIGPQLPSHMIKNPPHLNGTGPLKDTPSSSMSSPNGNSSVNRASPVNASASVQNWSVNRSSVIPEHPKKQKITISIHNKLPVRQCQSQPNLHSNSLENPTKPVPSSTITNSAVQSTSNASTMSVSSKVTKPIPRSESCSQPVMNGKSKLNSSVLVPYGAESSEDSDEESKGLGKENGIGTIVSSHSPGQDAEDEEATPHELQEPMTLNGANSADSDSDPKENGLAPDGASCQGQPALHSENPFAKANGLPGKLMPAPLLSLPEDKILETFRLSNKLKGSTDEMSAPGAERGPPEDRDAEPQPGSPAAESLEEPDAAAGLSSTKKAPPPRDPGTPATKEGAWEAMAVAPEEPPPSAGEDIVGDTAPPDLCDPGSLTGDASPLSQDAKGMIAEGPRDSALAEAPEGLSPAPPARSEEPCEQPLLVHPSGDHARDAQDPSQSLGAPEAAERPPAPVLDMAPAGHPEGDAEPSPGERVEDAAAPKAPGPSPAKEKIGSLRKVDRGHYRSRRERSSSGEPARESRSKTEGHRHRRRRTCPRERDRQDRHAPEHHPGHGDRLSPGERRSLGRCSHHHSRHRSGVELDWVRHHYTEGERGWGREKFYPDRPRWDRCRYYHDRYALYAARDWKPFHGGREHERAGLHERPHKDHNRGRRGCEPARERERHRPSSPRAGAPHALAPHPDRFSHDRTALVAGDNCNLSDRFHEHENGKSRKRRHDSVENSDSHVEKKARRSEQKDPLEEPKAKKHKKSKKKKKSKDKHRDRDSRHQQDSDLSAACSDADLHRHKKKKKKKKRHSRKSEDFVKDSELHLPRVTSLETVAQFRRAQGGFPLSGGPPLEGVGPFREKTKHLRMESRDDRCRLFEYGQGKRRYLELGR
Method in brief: (§1)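 Labelled DUBs from HEK293T lysate were NeutrAvidin-enriched, digested with LysC and trypsin, and run by diaPASEF LC-MS/MS. Before that, each 495 µg sample in Tris/CHAPS/IGEPAL buffer with protease inhibitors was treated in triplicate with fragment at 200 µM or vehicle for 3 h, then with Biotin-Ahx-Ub-VS at 0.5 µM final for 1 h. Values are average log2 ratios of fragment over vehicle by unpaired t-test, based on global-median-normalised Spectronaut label-free quantities from proteins with ≥2 unique peptides.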

[2] = target: USP46 (UniProt P62068)
Method in brief: as §1

[3] = target: T2, USP47 (UniProt Q96K76)
T2 sequence (whole entry): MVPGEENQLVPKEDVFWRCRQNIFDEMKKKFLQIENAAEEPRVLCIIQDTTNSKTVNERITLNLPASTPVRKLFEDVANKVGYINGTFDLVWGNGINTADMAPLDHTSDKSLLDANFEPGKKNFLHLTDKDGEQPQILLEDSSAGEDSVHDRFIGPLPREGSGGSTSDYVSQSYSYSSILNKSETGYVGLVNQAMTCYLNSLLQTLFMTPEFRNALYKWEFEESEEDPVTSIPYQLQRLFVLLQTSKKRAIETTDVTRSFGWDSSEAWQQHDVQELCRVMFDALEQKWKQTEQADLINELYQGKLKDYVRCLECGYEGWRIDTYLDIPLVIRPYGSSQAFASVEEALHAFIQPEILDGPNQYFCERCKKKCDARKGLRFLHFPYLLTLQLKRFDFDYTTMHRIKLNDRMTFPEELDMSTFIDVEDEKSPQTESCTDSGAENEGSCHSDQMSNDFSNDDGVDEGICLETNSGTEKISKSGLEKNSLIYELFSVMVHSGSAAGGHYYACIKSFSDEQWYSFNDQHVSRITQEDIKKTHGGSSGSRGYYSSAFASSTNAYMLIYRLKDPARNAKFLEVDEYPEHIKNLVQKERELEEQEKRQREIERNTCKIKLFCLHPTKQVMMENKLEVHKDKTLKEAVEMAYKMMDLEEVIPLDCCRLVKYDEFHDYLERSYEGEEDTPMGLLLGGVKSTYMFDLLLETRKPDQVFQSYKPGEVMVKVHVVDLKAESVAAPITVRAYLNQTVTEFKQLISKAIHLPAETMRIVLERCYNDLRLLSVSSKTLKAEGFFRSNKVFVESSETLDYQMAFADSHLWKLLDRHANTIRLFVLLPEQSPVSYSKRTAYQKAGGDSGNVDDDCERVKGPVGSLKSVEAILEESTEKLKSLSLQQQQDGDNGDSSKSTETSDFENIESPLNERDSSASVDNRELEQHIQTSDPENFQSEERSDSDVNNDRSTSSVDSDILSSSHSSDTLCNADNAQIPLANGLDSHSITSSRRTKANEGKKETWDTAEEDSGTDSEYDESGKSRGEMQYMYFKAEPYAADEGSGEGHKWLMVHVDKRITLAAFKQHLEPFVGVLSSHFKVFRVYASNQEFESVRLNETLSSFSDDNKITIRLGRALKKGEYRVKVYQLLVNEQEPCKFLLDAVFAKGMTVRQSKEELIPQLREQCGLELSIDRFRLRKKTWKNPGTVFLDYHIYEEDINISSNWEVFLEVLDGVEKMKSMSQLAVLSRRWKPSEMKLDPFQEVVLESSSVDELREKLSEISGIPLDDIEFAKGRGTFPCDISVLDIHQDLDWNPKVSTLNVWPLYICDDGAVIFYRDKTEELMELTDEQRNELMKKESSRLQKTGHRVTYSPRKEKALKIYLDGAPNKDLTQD
Method in brief: as §1

[4] = target: T3, USP48 (UniProt Q86UV5)
T3 sequence (whole entry): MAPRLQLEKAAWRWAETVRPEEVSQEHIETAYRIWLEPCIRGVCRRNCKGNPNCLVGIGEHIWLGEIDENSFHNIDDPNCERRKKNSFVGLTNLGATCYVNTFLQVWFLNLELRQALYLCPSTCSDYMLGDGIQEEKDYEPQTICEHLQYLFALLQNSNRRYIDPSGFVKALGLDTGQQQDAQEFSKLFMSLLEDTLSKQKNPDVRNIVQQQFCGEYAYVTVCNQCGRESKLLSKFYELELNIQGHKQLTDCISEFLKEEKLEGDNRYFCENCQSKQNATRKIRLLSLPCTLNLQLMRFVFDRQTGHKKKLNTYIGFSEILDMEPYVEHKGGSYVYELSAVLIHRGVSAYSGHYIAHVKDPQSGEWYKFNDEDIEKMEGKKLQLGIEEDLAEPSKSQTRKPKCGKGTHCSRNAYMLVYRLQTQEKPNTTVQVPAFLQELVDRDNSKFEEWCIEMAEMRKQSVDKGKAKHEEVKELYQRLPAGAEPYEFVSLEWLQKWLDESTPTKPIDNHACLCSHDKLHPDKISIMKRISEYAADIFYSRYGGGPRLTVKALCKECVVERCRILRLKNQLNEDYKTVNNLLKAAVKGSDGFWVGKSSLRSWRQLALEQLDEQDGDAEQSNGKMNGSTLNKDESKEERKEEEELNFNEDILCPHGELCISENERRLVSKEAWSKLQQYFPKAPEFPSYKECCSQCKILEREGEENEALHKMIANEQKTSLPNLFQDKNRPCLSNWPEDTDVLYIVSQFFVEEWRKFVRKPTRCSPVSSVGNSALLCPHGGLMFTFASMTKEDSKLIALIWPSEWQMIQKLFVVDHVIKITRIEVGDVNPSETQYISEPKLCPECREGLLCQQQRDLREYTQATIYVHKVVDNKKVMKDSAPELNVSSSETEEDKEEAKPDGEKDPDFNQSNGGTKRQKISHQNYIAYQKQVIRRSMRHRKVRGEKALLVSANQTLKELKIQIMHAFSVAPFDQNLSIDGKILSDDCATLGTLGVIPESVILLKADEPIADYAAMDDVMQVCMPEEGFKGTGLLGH
Method in brief: as §1

[5] = target: T4, USP5 (UniProt P45974)
T4 sequence (whole entry): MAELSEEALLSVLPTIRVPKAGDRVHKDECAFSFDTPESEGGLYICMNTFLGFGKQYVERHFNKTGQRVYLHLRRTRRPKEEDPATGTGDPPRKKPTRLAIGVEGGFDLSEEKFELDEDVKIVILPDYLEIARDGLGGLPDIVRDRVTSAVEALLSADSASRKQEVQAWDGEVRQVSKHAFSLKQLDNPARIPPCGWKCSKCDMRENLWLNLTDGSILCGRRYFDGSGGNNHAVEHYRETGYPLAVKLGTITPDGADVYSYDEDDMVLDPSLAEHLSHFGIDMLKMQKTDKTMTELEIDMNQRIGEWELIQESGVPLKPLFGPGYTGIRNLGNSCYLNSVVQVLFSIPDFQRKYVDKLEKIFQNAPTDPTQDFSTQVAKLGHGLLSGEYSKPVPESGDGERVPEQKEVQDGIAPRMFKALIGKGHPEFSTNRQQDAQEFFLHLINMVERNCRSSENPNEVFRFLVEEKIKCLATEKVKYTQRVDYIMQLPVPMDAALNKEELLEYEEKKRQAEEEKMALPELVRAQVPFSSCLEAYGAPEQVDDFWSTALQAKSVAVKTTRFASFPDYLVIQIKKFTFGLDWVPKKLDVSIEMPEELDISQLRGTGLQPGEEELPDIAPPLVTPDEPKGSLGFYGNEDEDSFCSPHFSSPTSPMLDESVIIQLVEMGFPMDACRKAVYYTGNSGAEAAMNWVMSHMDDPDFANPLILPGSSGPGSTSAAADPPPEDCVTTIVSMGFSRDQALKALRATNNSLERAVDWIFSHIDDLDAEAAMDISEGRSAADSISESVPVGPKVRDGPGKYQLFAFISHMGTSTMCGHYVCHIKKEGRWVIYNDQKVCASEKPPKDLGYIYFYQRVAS
Method in brief: as §1

[6] = target: USP54 (UniProt Q70EL1)
Method in brief: as §1

[7] = target: USP7 (UniProt Q93009)
Method in brief: as §1

[8] = target: T5, USP8 (UniProt P40818)
T5 sequence (whole entry): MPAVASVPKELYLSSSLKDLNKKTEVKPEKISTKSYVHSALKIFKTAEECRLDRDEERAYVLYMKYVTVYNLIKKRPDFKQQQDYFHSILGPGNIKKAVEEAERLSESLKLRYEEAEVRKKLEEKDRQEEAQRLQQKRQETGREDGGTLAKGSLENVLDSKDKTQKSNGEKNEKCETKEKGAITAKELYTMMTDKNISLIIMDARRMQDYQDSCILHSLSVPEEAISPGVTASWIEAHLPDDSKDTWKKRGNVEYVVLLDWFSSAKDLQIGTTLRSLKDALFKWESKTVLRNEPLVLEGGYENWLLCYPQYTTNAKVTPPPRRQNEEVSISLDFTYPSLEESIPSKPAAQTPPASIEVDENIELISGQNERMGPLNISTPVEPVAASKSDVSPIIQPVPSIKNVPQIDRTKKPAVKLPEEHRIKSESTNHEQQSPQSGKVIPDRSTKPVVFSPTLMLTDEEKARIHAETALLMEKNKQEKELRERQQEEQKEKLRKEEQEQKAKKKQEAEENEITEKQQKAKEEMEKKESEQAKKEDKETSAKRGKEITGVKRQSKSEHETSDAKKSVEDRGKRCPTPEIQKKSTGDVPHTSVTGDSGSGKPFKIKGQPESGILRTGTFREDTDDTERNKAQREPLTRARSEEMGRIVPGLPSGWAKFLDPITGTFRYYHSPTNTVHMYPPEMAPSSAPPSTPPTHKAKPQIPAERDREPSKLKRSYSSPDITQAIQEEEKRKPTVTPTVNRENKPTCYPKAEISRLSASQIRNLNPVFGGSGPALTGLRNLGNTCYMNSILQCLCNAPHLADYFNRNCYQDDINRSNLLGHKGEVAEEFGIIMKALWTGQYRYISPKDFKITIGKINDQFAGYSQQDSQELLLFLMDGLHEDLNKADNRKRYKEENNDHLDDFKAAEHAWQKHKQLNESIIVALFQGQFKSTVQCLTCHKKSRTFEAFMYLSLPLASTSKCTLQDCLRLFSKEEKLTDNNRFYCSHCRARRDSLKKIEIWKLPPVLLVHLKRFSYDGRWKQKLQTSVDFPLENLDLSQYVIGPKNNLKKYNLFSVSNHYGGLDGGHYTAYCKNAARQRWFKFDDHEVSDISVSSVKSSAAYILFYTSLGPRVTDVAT
Method in brief: as §1

[9] = target: USP9X (UniProt Q93008)
Method in brief: as §1

[10] = target: UniProt O00487
Method in brief: as §1

Measured: log2 ratio of Biotin-Ahx-Ub-VS probe labelling

Chain of USP7 (Q93009 whole entry, looked up): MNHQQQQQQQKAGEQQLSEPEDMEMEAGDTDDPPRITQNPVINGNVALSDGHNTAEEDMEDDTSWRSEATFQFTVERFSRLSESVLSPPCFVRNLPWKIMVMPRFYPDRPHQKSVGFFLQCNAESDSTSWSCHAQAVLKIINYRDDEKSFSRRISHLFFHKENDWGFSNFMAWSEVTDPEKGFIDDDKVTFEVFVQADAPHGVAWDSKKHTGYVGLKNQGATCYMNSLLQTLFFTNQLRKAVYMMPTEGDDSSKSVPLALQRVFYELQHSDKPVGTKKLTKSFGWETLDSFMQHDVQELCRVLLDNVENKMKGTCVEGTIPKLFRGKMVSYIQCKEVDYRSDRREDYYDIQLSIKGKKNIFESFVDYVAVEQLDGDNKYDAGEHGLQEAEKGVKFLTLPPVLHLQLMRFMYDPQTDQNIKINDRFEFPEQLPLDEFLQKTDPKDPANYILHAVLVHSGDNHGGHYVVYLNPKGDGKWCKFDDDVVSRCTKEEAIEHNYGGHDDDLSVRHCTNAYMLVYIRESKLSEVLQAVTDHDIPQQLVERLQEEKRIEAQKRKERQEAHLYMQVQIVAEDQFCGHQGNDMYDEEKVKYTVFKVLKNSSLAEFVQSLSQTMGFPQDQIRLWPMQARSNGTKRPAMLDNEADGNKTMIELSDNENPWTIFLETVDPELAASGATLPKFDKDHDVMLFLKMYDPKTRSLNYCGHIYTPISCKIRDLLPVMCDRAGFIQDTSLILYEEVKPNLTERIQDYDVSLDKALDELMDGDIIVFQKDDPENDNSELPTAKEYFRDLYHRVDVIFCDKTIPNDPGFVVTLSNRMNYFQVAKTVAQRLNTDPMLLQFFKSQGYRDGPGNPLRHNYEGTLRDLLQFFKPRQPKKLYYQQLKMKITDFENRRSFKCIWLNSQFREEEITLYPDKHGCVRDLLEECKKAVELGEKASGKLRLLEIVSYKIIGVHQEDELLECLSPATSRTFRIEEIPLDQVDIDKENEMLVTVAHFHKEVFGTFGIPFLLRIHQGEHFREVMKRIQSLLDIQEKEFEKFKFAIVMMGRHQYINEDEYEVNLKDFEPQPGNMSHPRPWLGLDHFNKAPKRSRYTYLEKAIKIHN
Chain of USP54 (Q70EL1 whole entry): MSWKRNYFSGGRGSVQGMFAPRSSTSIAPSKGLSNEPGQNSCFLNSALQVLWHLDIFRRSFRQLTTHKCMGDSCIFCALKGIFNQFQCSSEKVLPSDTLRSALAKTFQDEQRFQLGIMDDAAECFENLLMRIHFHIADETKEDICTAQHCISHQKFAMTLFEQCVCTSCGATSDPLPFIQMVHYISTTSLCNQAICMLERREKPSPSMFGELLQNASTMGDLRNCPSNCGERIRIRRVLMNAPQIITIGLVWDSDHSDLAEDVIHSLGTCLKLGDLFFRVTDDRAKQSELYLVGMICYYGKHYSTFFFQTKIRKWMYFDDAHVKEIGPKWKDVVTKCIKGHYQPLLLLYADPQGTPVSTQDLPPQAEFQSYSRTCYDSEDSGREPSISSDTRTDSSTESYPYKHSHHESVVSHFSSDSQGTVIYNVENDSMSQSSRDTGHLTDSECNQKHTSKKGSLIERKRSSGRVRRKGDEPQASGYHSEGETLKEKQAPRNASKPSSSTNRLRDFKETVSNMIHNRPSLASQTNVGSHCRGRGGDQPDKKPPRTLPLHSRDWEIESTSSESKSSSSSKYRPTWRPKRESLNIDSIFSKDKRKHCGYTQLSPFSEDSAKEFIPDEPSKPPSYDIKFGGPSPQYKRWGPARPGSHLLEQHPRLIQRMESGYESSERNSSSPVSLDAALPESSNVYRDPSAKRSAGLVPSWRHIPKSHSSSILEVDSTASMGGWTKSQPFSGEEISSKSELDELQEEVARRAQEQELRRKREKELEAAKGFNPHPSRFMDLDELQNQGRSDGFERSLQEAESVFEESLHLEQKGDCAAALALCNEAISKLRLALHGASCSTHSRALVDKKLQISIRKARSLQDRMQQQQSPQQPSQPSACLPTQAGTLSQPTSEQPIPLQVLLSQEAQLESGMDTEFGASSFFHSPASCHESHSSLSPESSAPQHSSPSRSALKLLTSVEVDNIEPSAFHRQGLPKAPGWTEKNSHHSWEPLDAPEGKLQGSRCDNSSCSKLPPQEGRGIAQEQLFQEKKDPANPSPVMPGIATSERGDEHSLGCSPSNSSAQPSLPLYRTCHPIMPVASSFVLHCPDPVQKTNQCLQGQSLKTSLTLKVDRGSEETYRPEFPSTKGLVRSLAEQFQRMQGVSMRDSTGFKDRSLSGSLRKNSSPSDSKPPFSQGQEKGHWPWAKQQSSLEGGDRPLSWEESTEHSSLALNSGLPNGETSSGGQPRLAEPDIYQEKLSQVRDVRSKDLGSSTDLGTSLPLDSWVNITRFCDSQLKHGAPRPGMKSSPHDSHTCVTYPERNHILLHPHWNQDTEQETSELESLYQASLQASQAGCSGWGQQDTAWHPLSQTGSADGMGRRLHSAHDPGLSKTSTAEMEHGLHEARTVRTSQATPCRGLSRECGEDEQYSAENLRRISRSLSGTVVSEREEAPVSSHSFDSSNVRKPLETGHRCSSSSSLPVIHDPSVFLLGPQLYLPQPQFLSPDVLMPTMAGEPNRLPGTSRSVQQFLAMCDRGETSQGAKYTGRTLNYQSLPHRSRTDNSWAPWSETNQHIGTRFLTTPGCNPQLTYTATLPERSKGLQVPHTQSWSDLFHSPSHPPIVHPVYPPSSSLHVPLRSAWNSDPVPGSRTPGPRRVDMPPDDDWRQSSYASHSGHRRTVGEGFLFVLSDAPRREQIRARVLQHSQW
Chain of UniProt O00487 (O00487 whole entry): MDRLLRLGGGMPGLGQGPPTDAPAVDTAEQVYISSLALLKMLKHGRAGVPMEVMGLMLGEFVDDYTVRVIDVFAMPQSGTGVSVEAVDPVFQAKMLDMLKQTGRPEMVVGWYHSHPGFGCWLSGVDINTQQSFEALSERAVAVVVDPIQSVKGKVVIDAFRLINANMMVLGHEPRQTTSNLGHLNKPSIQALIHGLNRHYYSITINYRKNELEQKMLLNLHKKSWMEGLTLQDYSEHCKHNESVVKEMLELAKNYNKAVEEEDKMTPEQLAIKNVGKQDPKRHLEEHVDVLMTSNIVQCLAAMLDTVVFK
Chain of USP46 (P62068 whole entry): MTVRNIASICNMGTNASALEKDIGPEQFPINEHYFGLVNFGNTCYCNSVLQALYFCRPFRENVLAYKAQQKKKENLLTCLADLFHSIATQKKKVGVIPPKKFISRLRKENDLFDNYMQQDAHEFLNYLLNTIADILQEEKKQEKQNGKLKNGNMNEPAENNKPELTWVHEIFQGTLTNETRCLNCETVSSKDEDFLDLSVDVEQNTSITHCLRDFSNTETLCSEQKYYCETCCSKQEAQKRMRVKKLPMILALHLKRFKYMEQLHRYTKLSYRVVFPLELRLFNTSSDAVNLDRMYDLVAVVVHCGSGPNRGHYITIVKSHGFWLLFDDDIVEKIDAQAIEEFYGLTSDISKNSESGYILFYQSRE

CCC(NC(=O)CCl)c1ccc(Cl)cc1 (stereo not given)
inactive: [1] 0.358 | [2] -0.00255 | [3] -0.558 | [4] -0.293 | [5] 0.0661 | [6] 0.671 | [7] -0.195 | [8] -0.0586 | [9] -0.112 | [10] 0.0429

O=C(CCl)N1CC2(CCOCC2)C1
inactive: [1] -0.145 | [2] 0.00462 | [3] 0.0373 | [4] -0.152 | [5] 0.362 | [6] 0.355 | [7] -0.055 | [8] 0.147 | [9] -0.238 | [10] -0.0916

C[C@@H](NC(=O)CCl)c1cccc(C#N)c1
inactive: [1] 0.213 | [2] 0.013 | [3] -0.609 | [4] -0.209 | [5] 0.067 | [6] 0.0518 | [7] -0.0563 | [8] -0.19 | [9] -0.116 | [10] 0.0457

Cc1nc(CNC(=O)CCl)c2ccccn12.Cl
inactive: [1] 0.298 | [2] 0.0871 | [3] -0.0462 | [4] 0.164 | [5] 0.133 | [6] -0.0547 | [7] -0.157 | [8] -0.312 | [9] -0.222 | [10] 0.0442
